Records with an inconclusive call do not appear. A call without a number means that no potency is given here. The source made the active and inactive calls. Unless noted, calls come from the whole dose curve; as a rule, active = well fitted curve in the direction sought with a large enough effect in the repeat runs; inconclusive = weak or mixed curves; inactive = no such curve, though single readings can be large; an effect the other way counts as inactive or inconclusive.
Experiments:
[1] = Caspase-3/7 induction in CHO-K1 cells by small molecules, qHTS assay (AID 1346980); note: nearly all actives have a fitted effect of over 15% in size
Summary of the method: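 Wild-type CHO-K1 cells exposed to compounds for 17hr at 37 C, 5% CO2. Caspase-3/7 activity then measured by Caspase-Glo 3/7 luminescence after 30min at room temperature.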

[2] = qHTS assay to identify small molecule antagonists of the sonic hedgehog signaling (Shh) pathway (AID 1259369; calls by dose curve; note: nearly all actives have a fitted effect of over 45% in size)
Summary of the method: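 NIH/3T3-derived 3T3Gli1-Luc cells with stably integrated Gli1-Luc reporter were preincubated 4hr at 37 C, then given compounds in DMSO plus Shh conditioned medium and incubated 24hr. Firefly luciferase luminescence read after 30min reagent at room temperature.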

[3] = molecular target: Nuclear receptor subfamily 1 group I member 3 (Homo sapiens) (UniProt Q14994); assay: qHTS assay to identify small molecule agonists of the constitutive androstane receptor (CAR) signaling pathway (AID 1224839);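 note: HepG2 cells stably carrying human CAR and a CYP2B6 luciferase reporter; series mostly up to about 92 µM; nearly all actives have a fitted effect of over 15% in size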
Nuclear receptor subfamily 1 group I member 3 (Homo sapiens), sequence (Q14994 whole entry, looked up): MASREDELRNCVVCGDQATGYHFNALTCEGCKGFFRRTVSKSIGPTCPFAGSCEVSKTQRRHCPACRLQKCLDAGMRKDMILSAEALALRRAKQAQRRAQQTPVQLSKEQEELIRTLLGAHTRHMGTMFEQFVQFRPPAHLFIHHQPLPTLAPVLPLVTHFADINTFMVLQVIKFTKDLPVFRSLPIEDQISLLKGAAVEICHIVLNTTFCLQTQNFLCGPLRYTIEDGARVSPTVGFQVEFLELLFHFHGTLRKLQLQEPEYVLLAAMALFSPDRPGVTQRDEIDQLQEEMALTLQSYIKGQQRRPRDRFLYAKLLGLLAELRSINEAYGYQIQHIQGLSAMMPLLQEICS
Summary of the method: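 Luminescence read-out (ONE-Glo, 30 min, room temperature) from double-stable HepG2-CYP2B6-hCAR cells exposed 24 h to 15-point compound series in presence of 0.75 uM PK11195 final.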

O=[N+]([O-])c1ccccc1Cl
outcome [1]: inactive

Cc1ccc(O)cc1C
Potency [2]: inactive

Clc1nc(Cl)c(Cl)c(Cl)c1Cl
Potency [3]: inactive

— PubChem BioAssay (Tox21)
